Laboratory results reported in PubChem BioAssay (NCI).
The panel holds about 83,000 compounds, 20% with a hit somewhere; the sample as a whole holds those more often.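 Method: cells in 96-well plates; compound added at one concentration; 48 h incubation; percent growth measured; values under 10 scored active.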 A number with no mark means an inactive call. Active and inactive are the calls of the source.

System: HL-60(TB) leukemia
Test: NCI-60 one-dose screen, 48 h (100 = growth as untreated, 0 = no growth, -100 = all killed)
Details: 10 µM unless noted

| SMILES | growth |
| --- | --- |
| Cc1cccc2nc3c(n12)C(=O)C(=O)c1ccccc1-3 | 77.4% |
| CO[C@H](C(=O)[C@@H](O)[C@@H](C)O)[C@@H]1Cc2cc3cc(O[C@H]4C[C@@H](O[C@H]5C[C@@H](O)[C@H](O)C(C)O5)[C@H](O)C(C)O4)c(C)c(O)c3c(O)c2C(=O)[C@H]1O[C@H]1C[C@@H](O[C@H]2C[C@@H](O[C@H]3C[C@](C)(O)C(=O)C(C)O3)[C@@H](O)C(C)O2)[C@H](O)C(C)O1 (stereo not given in full) | 2.34% (active) |
| CCCCCCC(C)(O)c1ccccc1 (stereo not given) | 94.6% |
| CCC(C)[C@H](NC(C)=O)C(=O)N[C@@H](CCCNC(=N)N)C(=O)N[C@@H](CCCCN)C(=O)N[C@@H](CC1CCC(O)CC1)C(=O)NC(C(=O)N[C@@H](CCSC)C(=O)N[C@@H](CCCNC(=N)N)C(=O)N[C@@]1(C)CCC/C=C\CCC[C@@](C)(C(=O)NC(C(=O)N[C@@H](CCC(=O)O)C(=O)N[C@@H](CC(C)C)C(=O)N[C@H](C(=O)N[C@@H](CCC(=O)O)C(N)=O)C(C)C)[C@@H](C)O)NC(=O)[C@H](CCC(N)=O)NC(=O)[C@H](CC(C)C)NC(=O)[C@H](CC(C)C)NC1=O)[C@@H](C)O (stereo not given in full) | 97.3% |
| C[n+]1c(/C=C/c2ccc([N+](=O)[O-])cc2)ccc2ccccc21 | 99.3% |
| COc1cc(/C=C2\Oc3cc(OCC(=O)c4ccccc4)ccc3C2=O)cc(OC)c1OC | 118% |
| CC(=O)Nc1ccc(NC(C)=O)c2c1C(=O)c1ccccc1C2=O | 154% |
| Cc1nn(-c2ccc(-c3ccc(OC(F)(F)F)cc3)cc2)c2nc(Cc3ccccc3)nc(N)c12 | 88.3% |
| Cc1ccc2nc(Cl)c(-c3nc4ccccc4o3)cc2c1 | 94.4% |
| NCCCNc1nc2ccccc2c2c(=O)c3cc(F)ccc3sc12 | -28.1% (active) |
| COc1cc2nc(-c3cnc(N(C)C)nc3)nc(NC3CCN(Cc4ccccc4)CC3)c2cc1OC | -52.3% (active) |
| CC(C)CSc1nc(NN)c(C#N)c(-c2ccccc2)n1 | 106% |
| Cc1ccc(-n2nc3n(/c2=N\C(=O)NS(=O)(=O)c2ccc(C)cc2)CCN3C2=NCCN2)cc1 | 146% |
| COc1cc(C2C=C(c3ccc(Cl)c(Cl)c3)N=C3SC(C)=CN32)cc(OC)c1OC (stereo not given) | 61.6% |
| O=c1[nH]c(-c2ccccn2)nc2sc3c(c12)CCCCCC3 | 10.9% |
| COC(=O)[C@]12CC[C@@H](C)[C@H](C)[C@@H]1C1=CC[C@@H]3[C@@]4(C)C(C=O)=C[C@@](C)(CO)C4=CC[C@@]3(C)[C@]1(C)CC2 | 16.1% |
| CC1(C)CC[C@]2(c3nnc(-c4ccncc4)o3)CC[C@]3(C)C(=CC[C@@H]4[C@@]5(C)CCC(=O)C(C)(C)[C@@H]5CC[C@]43C)[C@@H]2C1 | 30.7% |
| Cc1nc2sc(C(=O)Nc3ccccn3)c(N)c2cc1C(C)O (stereo not given) | 34.1% |
| Cc1ccccc1N1C(c2ccccc2)=NNC12C=CC(=O)C=C2Cl (stereo not given) | 82.4% |
| c1ccc(Sc2ncccn2)nc1 | 100% |
| COc1ccc(C2CC(c3ccc(OC)c(OC)c3)=NN2C(=O)c2cc(OC)c(OC)c(OC)c2)cc1 (stereo not given) | 5.49% (active) |
| COc1cc(Nc2ccnc(N3CCN(c4ccnc5cc(Cl)ccc45)CC3)n2)cc(OC)c1 | -23.7% (active) |
| FC(F)(F)c1ccc(-c2cnc(Cl)nc2NCc2cc(C(F)(F)F)cc(C(F)(F)F)c2)cc1 | 5.98% (active) |
| CCOC(=O)/C(C#N)=C1/NNC(=Nc2cccnc2)S1 | 102% |
| Fc1ccc2[nH]cc(-c3nc(-c4c[nH]c5ccncc45)cs3)c2c1 | -42.1% (active) |
| C=C1CC[C@@H]2[C@](C)(COC(C)=O)[C@H](OC(C)=O)CC[C@@]2(C)[C@@H]1CC(Nc1ccc(S(=O)(=O)Nc2nccs2)cc1)C1=CCOC1=O (stereo not given in full) | -20.9% (active) |
| COC(=O)[C@@H]1CCCN1C(=O)[C@H]1CCCN1C(=O)[C@@H](Cc1c[nH]c2ccccc12)NC(=S)Nc1cc(C(F)(F)F)cc(C(F)(F)F)c1 | 12.2% |
| COc1ccc(/C=C2\CN(C(=O)C(Cl)Cl)C/C(=C\c3ccc(OC)cc3)C2=O)cc1 | -11.9% (active) |
| CN(C)CCN(Cc1ccccc1)c1ccccc1 | 86.6% |
| CCOC(=O)/C(=C/c1ccc(OC)cc1)N(CC)CC | 98% |
